Outcome and AC50 data for ten molecules are collected here from PubChem BioAssay (EPA / NIEHS).

The source made the active and inactive calls. How the source made its calls: active means hit-call score of the fitted dose curve at least 0.9, where 1 is the maximum; inactive means score below 0.9.

Experiment [1] in a line: CEETOX_H295R_ESTRADIOL: CeeTox H295R High-throughput Steroidogenesis Assay for Estradiol (AID 2283440).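 Further: estradiol secreted into medium quantified by LC-MS/MS after dansyl derivatisation.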 The note with it: actives raise or lower the signal. The method in brief: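 Estradiol secreted into the medium was measured by tandem mass spectrometry after liquid-liquid extraction and dansylation. Human H295R cells had been forskolin-primed (10 uM, 48 h) before a 48 h chemical exposure with 0.1% DMSO.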

Experiment [2] in a line: CEETOX_H295R_PROG: CeeTox H295R High-throughput Steroidogenesis Assay for Progesterone (PROG) (AID 2283442).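 On AC50: human H295R adrenal cells primed with 10 µM forskolin before dosing; progesterone secreted into medium by H295R cells measured by HPLC-MS/MS.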 The note with it: actives raise or lower the signal. The gist of the method: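 Steps: seed H295R cells and let them adhere overnight; prime 48 h with 10 uM forskolin; dose with compound in DMSO at 0.1% final for 48 h; extract medium steroids with MTBE; measure progesterone by LC-MS/MS. MTT viability was run in the same wells.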

Read-out in experiment [3]: Fatty acid synthase (Homo sapiens) (UniProt P49327)
Briefly: LTEA_HepaRG_FASN: Life Technologies and Expression Analysis (LTEA) Assay for Fatty Acid Synthase (FASN) using HepaRG (AID 2283448).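 On AC50: differentiated human HepaRG liver cells in serum-free induction medium.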 The following applies: mRNA level, 48 h; actives raise or lower the signal. The method in brief:
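Differentiated HepaRG cells in serum-free induction medium exposed 48 h in duplicate to eight half-log concentrations, top 100 uM, 0.5% DMSO. FASN mRNA by qRT-PCR normalised to ACTB, GAPDH, POLR2A; bidirectional fit versus DMSO.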

Read-out in experiment [4]: Cyclin D2 (CCND2), CCND2 (gene 894)
Briefly: LTEA_HepaRG_CCND2: Life Technologies and Expression Analysis (LTEA) Assay for Cyclin D2 (CCND2) using HepaRG (AID 2283449). The note with it: mRNA level, 48 h; actives raise or lower the signal. The method in brief: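 Read-out is CCND2 mRNA level measured by qRT-PCR in human HepaRG liver cells and normalised to three housekeeping genes. Chemicals were applied for 48 h at up to 100 uM, with gain or loss fitted relative to 0.5% DMSO.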

Read-out in experiment [5]: Cyclin Dependent Kinase Inhibitor 1A (CDKN1A), CDKN1A (gene 1026)
The experiment can be described thus: LTEA_HepaRG_CDKN1A: Life Technologies and Expression Analysis (LTEA) Assay for Cyclin Dependent Kinase Inhibitor 1A (CDKN1A) using HepaRG (AID 2283450). The note with it: mRNA level, 48 h; actives raise or lower the signal. The method in brief: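 Read-out is CDKN1A mRNA by TaqMan qRT-PCR, normalized to three housekeeping genes and fitted in both directions against the DMSO baseline. Human HepaRG cells were treated 48 h with test chemicals up to 100 uM in half-log steps, 0.5% DMSO.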

Read-out in experiment [6]: Cyclin D1 (CCND1), CCND1 (gene 595)
Briefly: LTEA_HepaRG_CCND1: Life Technologies and Expression Analysis (LTEA) Assay for Cyclin D1 (CCND1) using HepaRG (AID 2283451). The note with it: mRNA level, 48 h; actives raise or lower the signal. The method in brief:
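HepaRG plated 48 h, medium switched to serum-free induction medium, chemicals added in duplicate (top 100 uM, half-log steps, 0.5% DMSO) for 48 h, cells lysed, RNA measured by TaqMan qRT-PCR.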

Read-out in experiment [7]: catalase (CAT), CAT (gene 847)
Briefly: LTEA_HepaRG_CAT: Life Technologies and Expression Analysis (LTEA) Assay for catalase (CAT) using HepaRG (AID 2283452). The following applies: mRNA level, 48 h; actives raise or lower the signal. The method in brief: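 Expression of CAT was quantified by TaqMan qRT-PCR with ACTB/GAPDH/POLR2A normalization after 48 h chemical exposure of HepaRG. Eight-point half-log series, top 100 uM, in 0.5% DMSO; gain or loss fitted against vehicle.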

Read-out in experiment [8]: flavin-containing dimethylaniline monooxygenases 3 (FMO3), FMO3 (gene 2328)
Briefly: LTEA_HepaRG_FMO3: Life Technologies and Expression Analysis (LTEA) Assay for flavin-containing dimethylaniline monooxygenases 3 (FMO3) using HepaRG (AID 2283453).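 On AC50: differentiated human HepaRG liver cells in serum-free induction medium.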 The note with it: mRNA level, 48 h; actives raise or lower the signal. The method in brief: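 Differentiated HepaRG cells in serum-free induction medium, exposed 48 h in duplicate to 8 half-log concentrations up to 100 uM in 0.5% DMSO. FMO3 mRNA by qRT-PCR, normalized to ACTB, GAPDH, POLR2A; bidirectional fit vs DMSO.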

Read-out in experiment [9]: CFLAR gene, CFLAR (gene 8837)
Briefly: LTEA_HepaRG_CFLAR: Life Technologies and Expression Analysis (LTEA) Assay for CFLAR gene using HepaRG (AID 2283455). The note with it: mRNA level, 48 h; actives raise or lower the signal. The gist of the method:
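HepaRG, 48 h exposure, 8-pt conc-response (100 uM top, half-log), 0.5% DMSO vehicle, duplicates. CFLAR expression by qRT-PCR; ACTB/GAPDH/POLR2A normalization; gain or loss fit vs DMSO baseline.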

Read-out in experiment [10]: Forkhead box O1 (FOXO1), FOXO1 (gene 2308)
The experiment can be described thus: LTEA_HepaRG_FOXO1: Life Technologies and Expression Analysis (LTEA) Assay for Forkhead box O1 (FOXO1) using HepaRG (AID 2283456). The note with it: mRNA level, 48 h; actives raise or lower the signal. The method in brief: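 Readout is FOXO1 transcript level by multiplexed qRT-PCR against three housekeeping genes, curve-fitted in both directions relative to 0.5% DMSO vehicle. Human HepaRG cultures received chemicals for 48 h, up to 100 uM in half-log steps.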

Read-out in experiment [11]: Forkhead box O3 (FOXO3), FOXO3 (gene 2309)
The experiment can be described thus: LTEA_HepaRG_FOXO3: Life Technologies and Expression Analysis (LTEA) Assay for Forkhead box O3 (FOXO3) using HepaRG (AID 2283459). The following applies: mRNA level, 48 h; actives raise or lower the signal. The method in brief:
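HepaRG, 48 h post-dose; 8 conc., half-log from 100 uM, 0.5% DMSO, duplicates; serum-free induction medium. Readout: FOXO3 mRNA, TaqMan qRT-PCR, housekeeping-normalized. Bidirectional curve fit vs DMSO baseline.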

Read-out in experiment [12]: growth arrest and DNA damage 45 (GADD45B), GADD45B (gene 4616)
Briefly: LTEA_HepaRG_GADD45B: Life Technologies and Expression Analysis (LTEA) Assay for growth arrest and DNA damage 45 (GADD45B) using HepaRG (AID 2283461). The following applies: mRNA level, 48 h; actives raise or lower the signal. The method in brief:
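HepaRG, ~100,000 cells/well, 48 h plating; serum-free induction medium; cpd 100 uM top, half-log x8, 0.5% DMSO, duplicate, 48 h; lysis in RLT, RNA isolation, qRT-PCR; norm ACTB/GAPDH/POLR2A; bidirectional fit vs DMSO.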

Read-out in experiment [13]: ABC Transporter (ABCC3), ABCC3 (gene 8714)
The experiment can be described thus: LTEA_HepaRG_ABCC3: Life Technologies and Expression Analysis (LTEA) Assay for ABC Transporter (ABCC3) using HepaRG (AID 2283462). The note with it: mRNA level, 48 h; actives raise or lower the signal. The method in brief:
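Human HepaRG, 48 h dosing, 8-pt half-log series from 100 uM, 0.5% DMSO vehicle, duplicates. ABCC3 mRNA by TaqMan qRT-PCR, housekeeping-normalized; bidirectional curve fit vs DMSO.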

Read-out in experiment [14]: Broad substrate specificity ATP-binding cassette transporter ABCG2 (Homo sapiens) (UniProt Q9UNQ0)
The experiment can be described thus: LTEA_HepaRG_ABCG2: Life Technologies and Expression Analysis (LTEA) Assay for ABC Transporter (ABCG2) using HepaRG (AID 2283465). The note with it: mRNA level, 48 h; actives raise or lower the signal. The gist of the method:
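Read-out is ABCG2 mRNA induction or loss quantified by qRT-PCR after 48 h chemical treatment of human HepaRG cells, normalized to three housekeeping genes. Concentrations reached 100 uM top in half-log steps; fitting was bidirectional against 0.5% DMSO.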

Read-out in experiment [15]: ATP-citrate lyase (ACLY), ACLY (gene 47)
The experiment can be described thus: LTEA_HepaRG_ACLY: Life Technologies and Expression Analysis (LTEA) Assay for ATP-citrate lyase (ACLY) using HepaRG (AID 2283466). The following applies: mRNA level, 48 h; actives raise or lower the signal. The gist of the method:
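HepaRG, 48 h exposure, 8-pt half-log dilutions (top 100 uM), 0.5% DMSO. Readout: ACLY mRNA, TaqMan qRT-PCR, housekeeping-normalized (ACTB/GAPDH/POLR2A). Bidirectional curve fit vs DMSO.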

Read-out in experiment [16]: Peroxisomal acyl-coenzyme A oxidase 1 (ACOX1) gene, ACOX1 (gene 51)
Briefly: LTEA_HepaRG_ACOX1: Life Technologies and Expression Analysis (LTEA) Assay for Peroxisomal acyl-coenzyme A oxidase 1 (ACOX1) gene using HepaRG (AID 2283467). The following applies: mRNA level, 48 h; actives raise or lower the signal. The gist of the method: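 Measured by qRT-PCR against three housekeeping genes: ACOX1 transcript change in human HepaRG cells after 48 h dosing. Concentrations ran up to 100 uM in half-log steps. Curves were fitted bidirectionally relative to 0.5% DMSO.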

Experiment [17] in a line: CEETOX_H295R_TESTO: CeeTox H295R High-throughput Steroidogenesis Assay for Testosterone (TESTO) (AID 2283457).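 Further: cells exposed to chemicals for 48 h before medium collection.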 The following applies: actives raise or lower the signal. The method in brief: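 H295R, passage ≤10, 48 h dosing; media extracted with MTBE → HPLC-MS/MS for testosterone; 7-pt standard curve sets LLOQ/ULOQ; bidirectional fit vs DMSO; MTT viability same wells.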

Read-out in experiment [18]: Cytochrome P450 (CYP1A1), CYP1A1 (gene 1543)
The experiment can be described thus: LTEA_HepaRG_CYP1A1: Life Technologies and Expression Analysis (LTEA) Assay for Cytochrome P450 (CYP1A1) using HepaRG (AID 2283454). The following applies: mRNA level, 48 h; actives raise or lower the signal. The gist of the method: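 HepaRG, 48 h post-plating switched to serum-free induction medium; 8-pt conc-response (top 100 uM, half-log, 0.5% DMSO), duplicates, 48 h. Lysis in RLT, TaqMan qRT-PCR for CYP1A1; gain or loss vs DMSO.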

Read-out in experiment [19]: ABC Transporter (ABCB1), ABCB1 (gene 5243)
Briefly: LTEA_HepaRG_ABCB1: Life Technologies and Expression Analysis (LTEA) Assay for ABC Transporter (ABCB1) using HepaRG (AID 2283460). The note with it: mRNA level, 48 h; actives raise or lower the signal. The method in brief: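 Expression of ABCB1 was quantified by qRT-PCR against three housekeeping genes after human HepaRG cultures received test chemicals for 48 hours. Concentrations spanned eight half-log steps topping at 100 uM in 0.5% DMSO; gain or loss of signal was fitted relative to vehicle.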

Read-out in experiment [20]: ABC Transporter (ABCB11), ABCB11 (gene 8647)
Briefly: LTEA_HepaRG_ABCB11: Life Technologies and Expression Analysis (LTEA) Assay for ABC Transporter (ABCB11) using HepaRG (AID 2283463). The following applies: mRNA level, 48 h; actives raise or lower the signal. The method in brief:
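ABCB11 transcript levels are read by Fluidigm TaqMan qRT-PCR after 48 h chemical treatment of human HepaRG cells. Concentrations span 100 uM downward in half-log steps with 0.5% DMSO; gain or loss is fitted against DMSO controls.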

Sequence of Fatty acid synthase (Homo sapiens) (P49327 whole entry, looked up): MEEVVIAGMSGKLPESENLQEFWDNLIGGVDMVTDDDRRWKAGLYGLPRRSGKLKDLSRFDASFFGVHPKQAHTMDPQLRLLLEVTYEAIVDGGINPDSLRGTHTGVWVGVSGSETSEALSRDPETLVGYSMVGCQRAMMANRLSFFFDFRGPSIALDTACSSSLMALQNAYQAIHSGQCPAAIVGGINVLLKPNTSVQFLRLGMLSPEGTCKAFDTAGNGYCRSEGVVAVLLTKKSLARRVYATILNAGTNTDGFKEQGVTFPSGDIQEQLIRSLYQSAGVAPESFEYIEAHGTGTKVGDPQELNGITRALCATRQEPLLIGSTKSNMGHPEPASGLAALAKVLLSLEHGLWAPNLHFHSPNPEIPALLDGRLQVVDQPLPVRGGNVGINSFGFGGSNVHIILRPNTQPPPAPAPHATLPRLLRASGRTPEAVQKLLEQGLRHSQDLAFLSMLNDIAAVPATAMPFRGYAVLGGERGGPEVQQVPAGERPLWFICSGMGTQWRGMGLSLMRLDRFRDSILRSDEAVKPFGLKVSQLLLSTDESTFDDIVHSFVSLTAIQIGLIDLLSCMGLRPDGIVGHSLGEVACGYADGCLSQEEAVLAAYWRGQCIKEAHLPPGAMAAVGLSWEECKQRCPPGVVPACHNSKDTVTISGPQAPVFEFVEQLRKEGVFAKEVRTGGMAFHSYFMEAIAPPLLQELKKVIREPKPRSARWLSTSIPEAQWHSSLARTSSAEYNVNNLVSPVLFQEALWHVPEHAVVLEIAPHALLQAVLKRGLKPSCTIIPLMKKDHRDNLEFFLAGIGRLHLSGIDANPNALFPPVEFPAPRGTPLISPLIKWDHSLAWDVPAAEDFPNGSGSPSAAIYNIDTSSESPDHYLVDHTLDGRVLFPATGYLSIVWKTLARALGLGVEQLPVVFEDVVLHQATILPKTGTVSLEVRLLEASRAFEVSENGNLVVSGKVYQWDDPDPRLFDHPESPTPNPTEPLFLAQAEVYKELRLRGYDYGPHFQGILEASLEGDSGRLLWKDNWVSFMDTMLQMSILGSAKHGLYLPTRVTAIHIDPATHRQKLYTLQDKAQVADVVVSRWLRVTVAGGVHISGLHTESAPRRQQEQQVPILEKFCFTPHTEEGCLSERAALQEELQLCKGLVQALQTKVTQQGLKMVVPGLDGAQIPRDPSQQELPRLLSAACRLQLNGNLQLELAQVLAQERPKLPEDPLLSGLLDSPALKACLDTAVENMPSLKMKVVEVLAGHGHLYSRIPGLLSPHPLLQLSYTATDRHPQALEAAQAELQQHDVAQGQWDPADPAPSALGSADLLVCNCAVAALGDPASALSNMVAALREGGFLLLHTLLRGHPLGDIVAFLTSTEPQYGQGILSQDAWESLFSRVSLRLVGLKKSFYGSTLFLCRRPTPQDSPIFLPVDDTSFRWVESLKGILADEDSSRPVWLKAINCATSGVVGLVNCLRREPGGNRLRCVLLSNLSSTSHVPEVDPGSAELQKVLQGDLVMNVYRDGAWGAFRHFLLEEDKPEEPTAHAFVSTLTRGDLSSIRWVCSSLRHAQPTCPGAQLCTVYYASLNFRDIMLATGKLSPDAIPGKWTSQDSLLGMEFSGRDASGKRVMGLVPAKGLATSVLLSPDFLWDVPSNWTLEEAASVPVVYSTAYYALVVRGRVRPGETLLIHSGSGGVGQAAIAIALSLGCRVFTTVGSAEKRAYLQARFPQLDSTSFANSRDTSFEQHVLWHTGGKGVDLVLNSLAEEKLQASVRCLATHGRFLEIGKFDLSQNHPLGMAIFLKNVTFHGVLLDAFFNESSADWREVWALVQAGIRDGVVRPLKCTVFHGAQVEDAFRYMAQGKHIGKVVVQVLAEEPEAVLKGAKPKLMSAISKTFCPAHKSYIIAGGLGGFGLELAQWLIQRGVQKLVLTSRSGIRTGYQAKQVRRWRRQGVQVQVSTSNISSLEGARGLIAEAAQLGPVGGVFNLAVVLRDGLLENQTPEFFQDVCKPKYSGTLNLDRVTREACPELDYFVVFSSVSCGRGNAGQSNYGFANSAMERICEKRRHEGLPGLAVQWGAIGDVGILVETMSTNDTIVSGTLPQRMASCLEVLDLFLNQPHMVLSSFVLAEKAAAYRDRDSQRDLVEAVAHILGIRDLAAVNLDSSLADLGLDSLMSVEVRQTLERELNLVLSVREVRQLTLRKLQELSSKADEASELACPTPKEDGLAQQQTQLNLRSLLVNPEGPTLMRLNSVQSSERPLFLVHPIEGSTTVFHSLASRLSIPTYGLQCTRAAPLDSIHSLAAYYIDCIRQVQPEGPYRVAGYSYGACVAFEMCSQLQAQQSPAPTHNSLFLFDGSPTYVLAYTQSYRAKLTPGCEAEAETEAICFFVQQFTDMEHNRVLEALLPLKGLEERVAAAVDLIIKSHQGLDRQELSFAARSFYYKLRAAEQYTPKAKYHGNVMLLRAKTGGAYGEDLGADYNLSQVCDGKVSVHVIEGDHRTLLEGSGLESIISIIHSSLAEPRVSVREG
Sequence of Broad substrate specificity ATP-binding cassette transporter ABCG2 (Homo sapiens) (Q9UNQ0 whole entry, looked up): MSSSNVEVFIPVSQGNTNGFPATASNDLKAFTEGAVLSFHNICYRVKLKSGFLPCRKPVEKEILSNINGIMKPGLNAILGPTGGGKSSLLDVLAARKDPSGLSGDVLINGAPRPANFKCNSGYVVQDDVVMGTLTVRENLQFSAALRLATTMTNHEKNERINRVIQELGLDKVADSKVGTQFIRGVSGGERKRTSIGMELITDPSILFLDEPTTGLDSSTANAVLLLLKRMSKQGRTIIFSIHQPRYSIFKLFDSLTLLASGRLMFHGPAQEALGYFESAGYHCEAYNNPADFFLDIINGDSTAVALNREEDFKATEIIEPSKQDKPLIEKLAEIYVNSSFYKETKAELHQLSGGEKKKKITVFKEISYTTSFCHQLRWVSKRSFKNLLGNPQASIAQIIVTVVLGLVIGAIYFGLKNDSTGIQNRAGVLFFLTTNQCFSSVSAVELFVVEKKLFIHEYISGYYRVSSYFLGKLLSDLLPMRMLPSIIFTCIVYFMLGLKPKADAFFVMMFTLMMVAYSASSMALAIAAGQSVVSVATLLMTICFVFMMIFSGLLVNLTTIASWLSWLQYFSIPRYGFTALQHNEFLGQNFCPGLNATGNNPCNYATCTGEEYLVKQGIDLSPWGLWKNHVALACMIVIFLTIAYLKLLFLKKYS

As for `O=[N+]([O-])c1ccc(Nc2ccccc2)cc1`, the call in experiment [1] and in experiment [2] was inactive.

In general, AC50 refers to the concentration at which the activity in the assay is half-maximal. Take `Oc1c(Cl)cc(Cl)cc1Cl`: the AC50 in experiment [2] is 50 µM (active). Moreover, the molecule was classed as inactive in [3], in [4], in experiment [5], in experiment [6], in [7] and in [8]. In addition, the result in experiment [9], in [10], in [11], in [12], in experiment [13] and in experiment [14] was inactive. Moreover, the result in experiment [15] and in experiment [16] was inactive.

Take `CCOP(=S)(OCC)O/N=C(\C#N)c1ccccc1`: in [2], the AC50 is 50 µM (active).

Turning to `OC(Cc1ccccc1Cl)(Cn1cncn1)C1(Cl)CC1` (stereo not given), the AC50 in [1] was 3.86 µM (active); in [2], 6.41 µM (active).

In the case of `CCOP(=O)(OCC)OC(=CCl)c1ccc(Cl)cc1Cl`, the concentration at half-maximal activity (AC50) in experiment [2] is 5.17 µM (active).

Consider `Oc1cccc(-c2ccccc2)c1`, for which the result in [1] was inactive. In experiment [2], the AC50 was 10 µM (active).

As to `Cc1cc(C(C)(C)c2ccc(O)c(C)c2)ccc1O`, in experiment [2], the molecule was called inactive. Moreover, the AC50 in experiment [17] was 5 µM (active).

With `C[C@]12CC[C@@H](O)C[C@@H]1CC[C@@H]1[C@@H]2CC[C@]2(C)C(=O)CC[C@@H]12`, the AC50 in [2] was 3.65 µM (active).

Turning to `O=C(N[C@H]1CN2CCC1CC2)c1ccc2c(c1)OCCO2`, the molecule was called inactive in experiment [3], in [4], in [5], in experiment [6], in experiment [7] and in experiment [8]. For the same molecule, the molecule was called inactive in experiment [18], in experiment [9], in experiment [10], in experiment [11], in [19] and in experiment [12]. For the same molecule, the result in [13], in experiment [20], in experiment [14], in experiment [15] and in [16] was inactive.

In the case of `O=C(O)C1(c2ccc3c(c2)OC[C@H](Cc2ccc(-c4ccccc4)cc2)[C@H]3O)CCCC1`, the AC50 is 50 µM (active) in [3]; 80.2 µM (active) in [5]; 82 µM (active) in [7]; 81.8 µM (active) in experiment [8]; 23.3 µM (active) in experiment [18]; 50 µM (active) in experiment [10]. Also, the AC50 is 86.9 µM (active) in experiment [12], 75.7 µM (active) in [13], 82.4 µM (active) in experiment [15] and 91.7 µM (active) in experiment [16]. The result in experiment [4], in [6], in experiment [9], in [11], in experiment [19] and in experiment [20] was inactive. In experiment [14], the result was inactive.
